Bioassay records: PubChem BioAssay, National Center for Advancing Translational Sciences (NCATS)
Most compounds without a hit are left out; they make up all but 9.3% or so of the library.
Rab9 promoter act: Rab9 promoter activation; Huh7 Rab9 promoter-luciferase reporter, luminescence, 24 h; Potency, µM (titrated, usually from 9.22 µM), without a hit: at the top dose activation, negative = inhibition, actives largely listed as activators; actives 2.8% (n = 320,000); AID 485297; note: % of control where 0% means no effect; nearly all actives have a fitted effect of over 60% in size
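Quantitative HTS format; Huh7 Rab9-luciferase reporter cells (1500/well) receive compound 2 h post-plating, incubate 24 h at 37 °C, then get luciferase reagent for 10 min before luminescence reading.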
SMN2 splice up: enhancers of SMN2 splice variant expression; AID 1458; Potency, µM (titrated, usually from 46.1 µM), inactives show at the highest dose activity change, positive = activation, hits mostly activators; HEK293 SMN2-luciferase splicing reporter, luminescence, 30-36 h; actives 2.8% (n = 210,000); note: % of control where 0% means no effect; nearly all actives have a fitted effect of over 55% in size
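HEK293 cells carry an SMN2 minigene-luciferase reporter in which exon 7 inclusion puts luciferase in frame. Cells were seeded at 2000 cells/well, attached for 10-12 hours, then exposed to compounds for 30-36 hours at 37C before ONE-Glo luminescence.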
FLuc counter: inhibits or activates purified firefly luciferase, miR-21 counter-screen; actives 6.9% (n = 360,000); Potency, µM (series often up to 57.5 µM), inactives show top-dose activity change, negative = inhibition, most hits filed as inhibitors; purified FLuc, Km substrates, luminescence inhibition; P08659;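 note: plate controls were vehicle for no effect and reference inhibitor for full effect; nearly all actives have a fitted effect of over 55% in size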
Target sequence (P08659 whole entry, looked up): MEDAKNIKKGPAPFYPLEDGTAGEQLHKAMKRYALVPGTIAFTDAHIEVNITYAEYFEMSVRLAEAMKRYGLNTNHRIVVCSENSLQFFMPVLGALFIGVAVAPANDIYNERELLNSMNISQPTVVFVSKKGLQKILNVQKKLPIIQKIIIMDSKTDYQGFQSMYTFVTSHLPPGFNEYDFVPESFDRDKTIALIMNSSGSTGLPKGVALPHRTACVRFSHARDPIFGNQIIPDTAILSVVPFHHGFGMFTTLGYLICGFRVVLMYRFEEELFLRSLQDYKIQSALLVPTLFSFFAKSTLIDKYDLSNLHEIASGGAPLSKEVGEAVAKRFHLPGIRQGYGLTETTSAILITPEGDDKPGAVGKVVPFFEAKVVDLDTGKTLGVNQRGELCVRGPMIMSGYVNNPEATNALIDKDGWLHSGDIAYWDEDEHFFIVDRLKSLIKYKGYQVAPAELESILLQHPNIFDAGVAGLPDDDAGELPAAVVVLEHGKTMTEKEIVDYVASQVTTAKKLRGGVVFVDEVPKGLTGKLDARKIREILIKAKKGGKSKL
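Biochemical qHTS of compounds, final roughly 60 µM downward over six points, against 10 nM purified firefly luciferase using Km concentrations of substrates (10 uM D-luciferin, 10 uM ATP) in Tris acetate pH 7.5 buffer; luminescence output.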
ELG1 DNA repair: ELG1-dependent DNA repair inhibition. Potency, µM (top dose mostly 46.1 µM), for the others: at the highest dose activity change, negative = inhibition, actives largely listed as inhibitors. AID 504467. actives 2.3% (n = 330,000). HEK293T ELG1-luciferase reporter, luminescence, 16 h; DNA damage induced by 5-fluorouridine; note: % is set by controls: 0 for no effect and ±100 for the full control effect; nearly all actives have a fitted effect of over 55% in size
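HEK293T cells expressing luciferase-tagged ELG1 (2,000/well) received 5-Fluorouridine plus compound or DMSO for 16 hr at 37 °C. Luciferase was read by ONE-Glo luminescence after 30 min at room temperature.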
NPC1 promoter act: NPC1 promoter activation; actives 2.4% (n = 320,000); Potency, µM (series often up to 9.22 µM), for the others: top-dose activation, hits mostly activators; Huh7 NPC1 promoter luciferase reporter, 24 h; note: % of control where 0% means no effect; nearly all actives have a fitted effect of over 60% in size
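Huh7 cells stably carrying NPC1 promoter–luciferase, plated in Opti-MEM with 10% FBS for 2 h, were exposed to compound in DMSO for 24 h at 37 °C; luciferase reagent was added for 10 min and luminescence read.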
ELG1 genotox: inducers of genotoxicity in HEK293T ELG1-luciferase cells | Potency, µM (highest dose often 46 µM), inactives show at the highest dose activity change, positive = activation, usual class: activators | actives 1.3% (n = 330,000) | HEK293T ELG1-luciferase reporter, luminescence, 16 h; note: % of control where 0% means no effect; nearly all actives have a fitted effect of over 60% in size
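Screening used a luciferase reporter fused to human ELG1 in HEK293T cells. Luminescence was read on a CCD plate imager after 16 hr exposure and 30 min ONE-Glo incubation.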
Starred values were filed as active, the others as inactive; ? = inconclusive; . = not tested or not shown; ! = not confirmed by another sample; [ ] = another dose, or the depositor's remark. Calls come from the whole dose curve; as a rule, active = well fitted curve in the direction sought with a large enough effect; inconclusive = small, poorly fitted or top-dose-only effect, or another doubt; inactive = no such curve, though single readings can be large; an effect the other way counts as inactive or inconclusive. Potency is the fitted concentration of half-maximal effect.

SMILES	Rab9 promoter act	SMN2 splice up	FLuc counter	ELG1 DNA repair	NPC1 promoter act	ELG1 genotox
COc1ccc(CCNC(=O)CC(=O)N/N=C/c2ccc(C(=O)O)cc2)cc1OC	-6.1%	.	3.0%	-3.5%	-5.6%	-5.9%
Cc1nc(SCc2cccc(Cl)c2)nc2c1CCCC2	.	-4.3%	?	.	.	.
NS(=O)(=O)c1ccc(CCNc2nc3c(-c4cccc(F)c4)nnn3c3ccccc23)cc1	-7.8%	22.5%	-1.5%	2.59µM*	-0.6%	?
O=C(/C=C/c1ccc(-c2ccccc2[N+](=O)[O-])o1)c1ccccc1	3.2%	-20.5%	23.9µM*	?	16.3%	12.7%
COc1ccc(-c2cc3c(=O)n(CC(=O)NC4CCN(Cc5ccccc5)CC4)ncn3n2)cc1	9.7%	24.7%	-18.1%	26.7%	8.2%	14.9%
c1ccc(-c2noc(-c3ccc4ccccc4c3)n2)cc1	-14.5%	-9.1%	0.269µM*	?	-16.5%	?
Cc1cc(C)c2c(CC(=O)Nc3ccccc3C(F)(F)F)coc2c1	.	9.9%	-2.5%	.	.	.
COc1ccccc1/C=C/c1nc(C#N)c(NC2CCCCC2)o1	.	3.5%	?	.	.	.
CCC(Oc1ccccc1)C(=O)Nc1cc(Cl)ccc1-n1cncn1 (stereo not given)	-0.6%	.	5.1%	?	-5.4%	1.3%
Cc1ccc(-n2ncc(C(=O)N3CCN(c4ncccn4)CC3)c2C2CCN(C(=O)OC(C)(C)C)CC2)cc1	.	.	6.0%	.	.	.
O=C(Nc1ccccc1[N+](=O)[O-])C1COc2ccccc2O1 (stereo not given)	3.55µM*	.	9.53µM*	?	2.82µM*	?
COc1ccc(Oc2ccc(/C=C/C(=O)c3ccc(O)cc3)cc2[N+](=O)[O-])cc1	-8.9%	-103.5%	23.9µM*	?	-0.7%	-14.9%
COc1ccc(-c2csc3nc(-c4cccnc4)nc(N4CCC(C(N)=O)CC4)c23)cc1OC	-2.7%	14.1µM*	1.6%	-13.2%	-0.8%	-2.4%
Cc1ccccc1OCc1nc(-c2ccccc2)no1	3.98µM*	31.6µM*	4.78µM*	?	3.98µM*	?
Cc1cc(C)cc(Nc2cc(C(=O)NCc3ccccc3)c3ccccc3n2)c1	.	-8.9%	4.78µM*	.	.	.
CCOC(=O)C1=C(CC)Nc2ccccc2N=C1NC(=O)c1ccc(OC)c(S(=O)(=O)N2CCCCC2C)c1 (stereo not given)	-4.0%	-18.2%	2.1%	23.1µM*	-2.9%	-10.7%
Cc1ccc(N2CCN(C3=NC(=O)/C(=C\c4cn[nH]c4-c4ccccc4)S3)CC2)cc1	-9.1%	-31.0%	0.2%	1.64µM*	-5.6%	3.6%
Cc1nc(N=Nc2ccc(O)cc2)n[nH]1	?	.	16.9µM*	?	3.16µM*	?
O=C(Nc1ccc2c(c1)OCO2)C1CCCN1C(=O)Nc1ccccc1F (stereo not given)	-2.1%	-6.4%	-0.3%	10.6%	1.9%	-7.6%
CCCOc1ccc(-c2nnn(CC(=O)N3CCCC(C)C3)n2)cc1 (stereo not given)	-2.2%	.	15.1µM*	-18.1%	-1.9%	-0.3%
CC(=O)Nc1ccc(-c2csc(NCCc3ccccc3)n2)cc1	?	.	?	?	?	1.3%
CC(=O)c1cccc(S(=O)(=O)NCC(c2ccco2)N2CCCCC2)c1 (stereo not given)	-0.7%	-26.7%	-1.1%	0.581µM*	-2.0%	-5.8%
Cc1ccc2c(=O)cc(C(=O)Nc3sc4c(c3C(=O)NCc3ccco3)CCCC4)oc2c1C	.	3.8%	-1.3%	.	.	.
Cc1ccc(Nc2c(-c3cc(Br)ccc3F)nc3cc(C)ccn23)cc1	.	-1.8%	-1.2%	.	.	.
COc1ccc(-c2cc(C(=O)NN3CCOCC3)c3ccccc3n2)cc1OC	3.0%	.	?	?	-3.7%	1.5%
CCc1c(C)sc(NC(=O)c2cc(-c3ccc(O)cc3)on2)c1C#N	1.6%	13.7%	-0.2%	-3.5%	-0.2%	0.0%
COc1ccc(OCC(=O)Nc2nnc(S(=O)(=O)N3CCCCCC3)s2)cc1	-1.1%	.	15.1µM*!	-13.9%	1.5%	-1.2%
